Reference: PubChem BioAssay (NCI)
The panel holds about 79,000 compounds, 15% with a hit somewhere; the sample as a whole holds those more often. The source made the active and inactive calls. No stated cut-off is given here; in the data, active means growth inhibition above about 70%; inactive means the rest.

What was measured:
[1] = NCI Yeast Anticancer Drug Screen. Data for the rad50 strain (AID 155);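 further: 0% = growth of vehicle-only cultures of the same strain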; conditions: S. cerevisiae rad50 strain growth inhibition, active compounds read high
Method in brief: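 Cells are treated with compound, grown, and their growth is then scored against vehicle-only cultures of the same repair-deficient yeast strain.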

[2] = NCI Yeast Anticancer Drug Screen. Data for the mec2-1 strain (AID 157); conditions: S. cerevisiae mec2-1 strain, active compounds read high
Method in brief: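 Mutant yeast (mec2-1) grown with compound; growth inhibition relative to vehicle control reported.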

[3] = NCI Yeast Anticancer Drug Screen. Data for the sgs1 mgt1 strain (AID 161);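 further: 0% = growth of cultures given vehicle only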; conditions: S. cerevisiae sgs1 mgt1 strain, active compounds read high
Method in brief: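 Percent growth inhibition was derived by comparing compound-exposed mutant yeast with vehicle-exposed cultures. The strain carries alterations in DNA damage repair.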

[4] = NCI Yeast Anticancer Drug Screen. Data for the cln2 rad14 strain (AID 165);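 further: 0% = growth equal to vehicle treated cultures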; conditions: S. cerevisiae cln2 rad14 strain, active compounds read high
Method in brief: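 Readout is yeast growth inhibition versus vehicle-treated controls, using a strain with cln2 and rad14 alterations exposed to compound.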

[5] = NCI Yeast Anticancer Drug Screen. Data for the bub3 strain (AID 167); conditions: S. cerevisiae bub3 mutant strain, active compounds read high
Method in brief: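 Part of a panel of yeast mutants defective in DNA damage repair or cell cycle regulation. Each strain is grown with compound, and inhibition is calculated relative to solvent-treated cultures.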

[6] = NCI Yeast Anticancer Drug Screen. Data for the mlh1 rad18 strain (AID 175); conditions: S. cerevisiae mlh1 rad18 strain growth inhibition, active compounds read high
Method in brief: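 Genetically defined yeast (DNA repair-deficient) exposed to compounds; growth inhibition determined relative to vehicle.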

[7] = at 5.0 µM (retest, dose inferred, filed as 0.5)
[8] = at 50.0 µM (retest, dose inferred, filed as 5.0)

Measured: growth inhibition

O=C1/C(=C\c2ccc([N+](=O)[O-])cc2)CS(=O)(=O)C/C1=C/c1ccc([N+](=O)[O-])cc1
active: [1]; [7] 81% | [1]; [8] 96% | [2]; [7] 97% | [2]; [8] 98% | [3]; [7] 93% | [3]; [8] 96% | [3]; at 50.0 µM 87.2% | [4]; [7] 91% | [4]; [8] 97% | [4]; at 50.0 µM 86.8% | [5]; [7] 97% | [5]; [8] 99% | [5]; at 50.0 µM 87.6% | [6]; [7] 94% | [6]; [8] 96%

O=C(NNc1ccccc1)OCc1ccccc1
inactive: [1]; [7] 41% | [1]; at 50.0 µM 55% | [2]; [7] 43% | [2]; at 50.0 µM 20.5% | [3]; [7] 42% | [4]; [7] 55% | [5]; [7] 50% | [6]; [7] 29% | [6]; at 50.0 µM 32.5%
active: [1]; [8] 79% | [2]; [8] 86% | [3]; [8] 95% | [4]; [8] 97% | [5]; [8] 94% | [6]; [8] 84%

COc1cc(NC(=O)C2=C(C)NC(C)=C(C(=O)Nc3cc(OC)c(Cl)cc3OC)C2c2cccc([N+](=O)[O-])c2)c(OC)cc1Cl
inactive: [1]; [7] -24% | [2]; [7] 5% | [4]; [7] -31% | [5]; [7] 27% | [6]; [7] -14%
active: [1]; [8] 96% | [1]; at 50.0 µM 96.7% | [2]; [8] 97% | [2]; at 50.0 µM 76.3% | [4]; [8] 96% | [4]; at 50.0 µM 95.8% | [5]; [8] 97% | [5]; at 50.0 µM 95.5% | [6]; [8] 96% | [6]; at 50.0 µM 96.9%

c1ccc(-c2nc(N=C3N=c4ccccc4=N3)[nH]c2-c2ccccn2)nc1
inactive: [1]; [7] 59% | [2]; [7] 54% | [3]; [7] 36% | [4]; [7] 49% | [5]; [7] 58% | [6]; [7] 49%
active: [1]; [8] 96% | [1]; at 50.0 µM 75.1% | [2]; [8] 97% | [2]; at 50.0 µM 77.8% | [3]; [8] 84% | [4]; [8] 93% | [5]; [8] 80% | [6]; [8] 98% | [6]; at 50.0 µM 75.5%

Cc1cc(O)c(O)c(C(C)(C)CC(C)(C)C)c1
active: [1]; [8] 87% | [1]; at 50.0 µM 91.3% | [2]; [8] 83% | [2]; at 50.0 µM 92.5% | [3]; [7] 97% | [3]; [8] 100% | [4]; [7] 78% | [4]; [8] 100% | [5]; [7] 94% | [5]; [8] 99% | [6]; [8] 73% | [6]; at 50.0 µM 91.2%
inactive: [1]; [7] 36% | [2]; [7] 38% | [6]; [7] 23%

O=C(OC12CC3CC(CC(C3)C1)C2)c1ccc(NCc2cc(O)ccc2O)cc1
active: [1]; [8] 94% | [1]; at 50.0 µM 84.7% | [2]; [8] 96% | [2]; at 50.0 µM 88% | [4]; [8] 95% | [4]; at 50.0 µM 87.8% | [5]; [8] 91% | [5]; at 50.0 µM 89.8% | [6]; [8] 94% | [6]; at 50.0 µM 88.5%
inactive: [1]; [7] 39% | [2]; [7] 28% | [4]; [7] 17% | [5]; [7] 28% | [6]; [7] 32%

CCCCCCCCCCCCCCCC[N+](C)(C)C
active: [1]; [8] 94% | [1]; at 50.0 µM 91.3% | [2]; [8] 87% | [2]; at 50.0 µM 93.1% | [3]; [7] 93% | [3]; [8] 97% | [4]; [7] 82% | [4]; [8] 97% | [5]; [7] 97% | [5]; [8] 96% | [6]; [8] 84% | [6]; at 50.0 µM 91.7%
inactive: [1]; [7] 53% | [2]; [7] 45% | [6]; [7] 30%

C/C(=N\NC(=S)N1CCC1)c1ccccn1
active: [1]; [7] 91% | [1]; [8] 96% | [2]; [7] 88% | [2]; [8] 98% | [3]; [7] 92% | [3]; [8] 99% | [3]; at 50.0 µM 87.8% | [4]; [7] 93% | [4]; [8] 96% | [4]; at 50.0 µM 87% | [5]; [7] 94% | [5]; [8] 98% | [5]; at 50.0 µM 87.5% | [6]; [7] 93% | [6]; [8] 96%

COc1cccc2c1C(=O)c1c(O)c3c(c(O)c1C2=O)C[C@@](O)(C(=O)CO)C[C@@H]3OC1CC(OC(C)=O)C(OC(C)=O)C(C)O1 (some centres not stated)
active: [1]; [7] 71% | [1]; [8] 98% | [1]; at 50.0 µM 86.8% | [2]; [8] 99% | [2]; at 50.0 µM 87.5% | [5]; [8] 99% | [5]; at 50.0 µM 88.9% | [6]; [8] 97% | [6]; at 50.0 µM 91.6%
inactive: [2]; [7] 36% | [5]; [7] 42% | [6]; [7] 48%

O=C(c1ccccc1)C(O)C(Br)(CBr)c1ccccc1 (configuration not stated)
inactive: [1]; [7] 19% | [2]; [7] 11% | [4]; [7] 15% | [5]; [7] 2% | [6]; [7] 6%
active: [1]; [8] 97% | [1]; at 50.0 µM 90.7% | [2]; [8] 98% | [2]; at 50.0 µM 94.5% | [4]; [8] 82% | [4]; at 50.0 µM 94.8% | [5]; [8] 98% | [5]; at 50.0 µM 96.8% | [6]; [8] 97% | [6]; at 50.0 µM 93.7%

CC(C)c1ccc(C(=O)OC2CCCC2)cc1
inactive: [1]; [7] 8% | [3]; [7] 9% | [3]; at 50.0 µM 54.6% | [4]; [7] 6% | [5]; [7] 4% | [5]; at 50.0 µM 53% | [6]; [7] 4%
active: [1]; [8] 98% | [1]; at 50.0 µM 96.5% | [3]; [8] 99% | [4]; [8] 99% | [4]; at 50.0 µM 94.3% | [5]; [8] 99% | [6]; [8] 99% | [6]; at 50.0 µM 93.3%

CC(C)=CCCC(C)C1=C(O)C(=O)C(C)=CC1=O (configuration not stated)
inactive: [1]; [7] 25% | [3]; [7] 15% | [4]; [7] 24% | [4]; at 50.0 µM 70% | [5]; [7] 19% | [6]; [7] 25%
active: [1]; [8] 97% | [1]; at 50.0 µM 88.8% | [3]; [8] 99% | [3]; at 50.0 µM 90.8% | [4]; [8] 86% | [5]; [8] 99% | [5]; at 50.0 µM 90.6% | [6]; [8] 98% | [6]; at 50.0 µM 87%
